Test results from the supplement of paper PMC6522484.
± gives the standard deviation of the averaged measurements.

Tests used:
[1] = test system: DLD1; test: cell viability (CellTiter-Glo) relative to plate median (fraction of plate median); higher = more viable cells; settings: 5 µM; treatment time 24 h; reporter: 7TFP
In short: (§1)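 Colorectal cancer cell lines stably transduced with lentiviral TCF/Wnt firefly luciferase reporters (7TFP or TCF4/Wnt) were seeded in 384-well plates. 24 h later they received library compounds at a final 5 µM for 24 h. Parallel plates were read for firefly luciferase or CellTiterGlo luminescence on a Tecan F500 reader. Each well's signal was normalised to the plate median (webcellHTS2, additive, no log transformation), and the mean of two independent replicates is reported.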

[2] = test system: HCT116; test: as above; settings: 5 µM; treatment time 24 h; reporter: TCF4/Wnt
In short: as §1

[3] = test system: SW480; test: as above; settings: 5 µM; treatment time 24 h; reporter: 7TFP
In short: as §1

[4] = test system: DLD1; test: TCF/Wnt firefly luciferase reporter signal relative to plate median (fraction of plate median); higher = higher Wnt reporter signal; settings: 5 µM; treatment time 24 h; reporter: 7TFP
In short: as §1

[5] = test system: SW480; test: as above; settings: 5 µM; treatment time 24 h; reporter: 7TFP
In short: as §1

| Structure (SMILES) | cell viability [1] | cell viability [2] | cell viability [3] | TCF/Wnt firefly luciferase reporter signal [4] | TCF/Wnt firefly luciferase reporter signal [5] |
| --- | --- | --- | --- | --- | --- |
| COP(=S)(OC)Oc1ccc(Sc2ccc(OP(=S)(OC)OC)cc2)cc1 | 1.025 ± 0.0071 | 1.06 ± 0.014 | 0.987 ± 0.011 | 1.06 ± 0.092 | 1.04 ± 0.014 |
| Nc1ccc([As](=O)(O)O)cc1 | 1.01 ± 0.021 | 1.09 ± 0.092 | 0.941 ± 0.04 | 0.976 ± 0.063 | 0.962 ± 0.028 |
| C=CCN1CC[C@]23c4c5ccc(O)c4O[C@H]2C(=O)CC[C@@]3(O)[C@H]1C5 | 1.04 ± 0.05 | 0.936 ± 0.011 | 1.08 ± 0.014 | 0.959 ± 0.011 | 0.918 ± 0.019 |
| CC[C@H]1CN2CC[C@H]1C[C@@H]2[C@@H](O)c1ccnc2ccc(OC)cc12 | 0.997 ± 0.0042 | 1.07 ± 0.05 | 1.06 ± 0.064 | 1.08 ± 0.24 | 1.06 ± 0.071 |
| O=C(NC(=O)c1c(F)cccc1F)Nc1ccc(Cl)cc1 | 1.01 ± 0.021 | 0.939 ± 0.07 | 1.01 ± 0.016 | 0.914 ± 0.18 | 0.876 ± 0.044 |
| CC(=O)[C@H]1CC[C@H]2[C@@H]3CC[C@H]4C[C@H](O)CC[C@]4(C)[C@H]3CC[C@]12C | 0.966 ± 0.049 | 0.97 ± 0.0057 | 0.99 ± 0.014 | 0.902 ± 0.047 | 0.912 ± 0.059 |
| CC1(C)C2C[C@@H](O)[C@]3(C)C(CC[C@@]4(C)[C@H](c5ccoc5)OC(=O)[C@H]5O[C@]543)[C@@]2(C)[C@@H](O)C[C@H]1O (stereo not given in full) | 1.02 ± 0.071 | 0.963 ± 0.081 | 0.989 ± 0.0057 | 1.07 ± 0.18 | 0.936 ± 0.055 |
| CNC(=O)Oc1ccccc1OC(C)C | 0.98 ± 0.0071 | 0.983 ± 0.0042 | 0.986 ± 0.014 | 0.913 ± 0.19 | 1.01 ± 0.016 |
| C[C@@H]1C[C@H](C)C[C@H](C)[C@@H](O)CC(=O)O[C@H]([C@@H]2CCC[C@H]2C(=O)O)C/C=C/C=C(/C#N)[C@H](O)[C@@H](C)C1 [Borrelidin] | 0.894 ± 0.067 | 0.817 ± 0.18 | 1.01 ± 0.02 | 0.989 ± 0.059 | 1.06 ± 0.095 |
| C1CCc2nnnn2CC1 | 0.931 ± 0.05 | 1.05 ± 0.035 | 0.925 ± 0.052 | 0.963 ± 0.017 | 1.11 ± 0.042 |
| O=c1[nH]c2ccccc2n1C1CCN(CCCC(c2ccc(F)cc2)c2ccc(F)cc2)CC1 | 0.95 ± 0.013 | 0.922 ± 0.065 | 1.01 ± 0.019 | 1.02 ± 0.014 | 0.88 ± 0.12 |
| COc1ccc2c(c1)[nH]c1c(C)nccc12 | 0.98 ± 0.028 | 0.904 ± 0.04 | 0.964 ± 0.036 | 0.623 ± 0.067 | 0.625 ± 0.097 |
| CC(=O)O[C@H]1C[C@@H]2CC[C@@H]3[C@H](CC[C@@]4(C)[C@H]3C[C@H]([N+]3(C)CCCCC3)[C@@H]4OC(C)=O)[C@@]2(C)C[C@@H]1[N+]1(C)CCCCC1 | 0.9865 ± 0.0064 | 1.03 ± 0.062 | 0.963 ± 0.011 | 1.01 ± 0.093 | 0.9685 ± 0.0078 |
| CO[C@]12C[C@@H](COC(=O)c3cncc(Br)c3)CN(C)[C@@H]1Cc1cn(C)c3cccc2c13 | 0.999 ± 0.16 | 0.976 ± 0.033 | 0.999 ± 0.03 | 0.968 ± 0.1 | 1 ± 0.04 |
| C/C=C/[C@H]1O[C@@](O)([C@@H](C)[C@H](O)[C@H](C)[C@H]2OC(=O)/C(OC)=C/C(C)=C/[C@@H](C)[C@@H](O)[C@@H](C)[C@@H](O)[C@H](C)C/C(C)=C/C=C/[C@@H]2OC)C[C@@H](O[C@H]2C[C@@H](O)[C@H](OC(N)=O)[C@@H](C)O2)[C@@H]1C [Concanamycin B] | 0.935 ± 0.0085 | 0.941 ± 0.011 | 1.05 ± 0.014 | 0.9065 ± 0.0064 | 1.05 ± 0.042 |
